“And” between values parts separate entries of the source, which are not always exact repeats. Equal values may be shown once. More than one record can exist for a structure, and the calls need not agree. The source made the active and inactive calls. Entries that show only a call come without a potency. Unless noted, calls follow the shape of the dose curve; as a rule, active = well fitted curve in the direction sought with a large enough effect in the repeat runs; inconclusive = weak or mixed curves; inactive = no such curve, though single readings can be large; an effect the other way counts as inactive or inconclusive.
Columns and labels:
[1] = qHTS assay to identify small molecule antagonists of the thyroid receptor (TR) signaling pathway (AID 743065); also: nearly all actives have a fitted effect of over 55% in size; also: potency is read from the fitted curve at half-maximal effect
In short: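 GH3.TRE-Luc rat pituitary cells (two TREs driving luciferase) were dosed with compound, then stimulated with 1 nM T3 (final) for 23.5 h at 37 C. ONE-Glo luminescence was the read-out, with CellTiter-Fluor fluorescence as the cytotoxicity counter-screen.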

[2] = tested on: thyroid hormone receptor (rat, GH3 cells); assay: qHTS assay to identify small molecule agonists of the thyroid receptor (TR) signaling pathway (AID 743066; calls by dose curve)
[3] = biological target: Estrogen receptor (Homo sapiens) (UniProt P03372); assay: qHTS assay to identify small molecule antagonists of the estrogen receptor alpha (ER-alpha) signaling pathway (AID 743069; active = well fitted curve in the direction sought with a large enough effect in the signal ratio in the repeat runs, not every such curve was filed as active; inconclusive = weak or mixed curves, or effect the other way; inactive = no such curve, though single readings can be large or run the other way; the % refers to the signal ratio; also: potency is read from the fitted curve at half-maximal effect)
In short: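 Beta-lactamase FRET fluorescence is read after 2 hr at room temperature with LiveBLAzer B/G substrate. Before that, ER-alpha-bla HEK293 cells sit 4 hr after plating, then receive compound plus 17beta-estradiol and incubate 18 hr at 37C.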

[4] = qHTS assay to identify small molecule antagonists of the estrogen receptor alpha (ER-alpha) signaling pathway - cell viability counter screen (AID 743074; calls by dose curve;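 also: HEK293 cells carrying ER-alpha-UAS-bla reporter stimulated with 17beta-estradiol; nearly all actives have a fitted effect of over 45% in size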)
[5] = biological target: Estrogen receptor (Homo sapiens) (UniProt P03372); assay: qHTS assay to identify small molecule agonists of the estrogen receptor alpha (ER-alpha) signaling pathway (AID 743075; calls by dose curve;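 also: HEK293 GripTite cells with ER-alpha and UAS-driven beta-lactamase reporter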; also: potency is read from the fitted curve at half-maximal effect)
[6] = biological target: Estrogen receptor (Homo sapiens) (UniProt P03372); assay: qHTS assay to identify small molecule agonists of the estrogen receptor alpha (ER-alpha) signaling pathway using the BG1 cell line (AID 743079); conditions: BG1Luc4E2 cells, ERE-luciferase agonist, 22 h; activation: at 70.3 µM (top of the series) unless noted; also: nearly all actives have a fitted effect of over 20% in size; also: potency is read from the fitted curve at half-maximal effect
[7] = qHTS assay to identify small molecule antagonists of the estrogen receptor alpha (ER-alpha) signaling pathway using the BG1 cell line (AID 743080; calls by dose curve;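 also: BG1 cells stimulated with 17beta-estradiol alongside compound; nearly all actives have a fitted effect of over 25% in size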)
In short: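 Readout is ONE-Glo luminescence, taken 30 min at room temperature after reagent addition, preceded by a CellTiter-Fluor viability read; BG1-Luc-4E2 cells had received compound and 17beta-estradiol for 21.5 h at 37 C.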

[8] = qHTS assay to identify small molecule antagonists of the estrogen receptor alpha (ER-alpha) signaling pathway using the BG1 cell line - cell viability counter screen (AID 743081);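 also: compound given together with 17beta-estradiol as the ER stimulus; nearly all actives have a fitted effect of over 45% in size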
[9] = biological target: Aromatase (Homo sapiens) (UniProt P11511); assay: qHTS assay to identify aromatase inhibitors (AID 743083); also: nearly all actives have a fitted effect of over 55% in size; also: potency is read from the fitted curve at half-maximal effect
[10] = qHTS assay to identify aromatase inhibitors - cell viability counter screen (AID 743084);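 also: cells stimulated with testosterone during compound exposure; nearly all actives have a fitted effect of over 55% in size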
[11] = qHTS assay to identify small molecule that activate the aryl hydrocarbon receptor (AhR) signaling pathway - cell viability counter screen (AID 743086);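 also: HepG2 liver cells carrying the AhR DRE luciferase reporter; nearly all actives have a fitted effect of over 45% in size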
In short: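 HepG2-AhR-luc (HG2L7.5c1) cells, 4000/well, treated 24 h at 37 C with compound; viability measured as CellTiter-Fluor fluorescence after 30 min in the same wells as the luciferase read.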

[12] = biological target: Peroxisome proliferator-activated receptor gamma (Homo sapiens) (UniProt P37231); assay: qHTS assay to identify small molecule agonists of the peroxisome proliferator-activated receptor gamma (PPARg) signaling pathway (AID 743094; active = well fitted activation curve with a large enough effect in the signal ratio in the repeat runs, not every such curve was filed as active; inconclusive = weak or mixed curves, or effect the other way; inactive = no such curve, though single readings can be large or run the other way; the % refers to the signal ratio)
In short: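 Agonism was assessed in a beta-lactamase reporter system, HEK293H cells with a stably integrated UAS-bla construct under PPARg control; the 17 h treatment at 37C preceded a 1 h room-temperature FRET substrate read.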

[13] = biological target: Peroxisome proliferator-activated receptor gamma (Homo sapiens) (UniProt P37231); assay: qHTS assay to identify small molecule antagonists of the peroxisome proliferator-activated receptor gamma (PPARg) signaling pathway (AID 743191; calls by dose curve; also: nearly all actives have a fitted effect of over 30% in size; also: potency is read from the fitted curve at half-maximal effect)
In short: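 GeneBLAzer PPARg UAS-bla HEK293H cells, 5 h post-plating, exposed to compounds 17 h at 37C. LiveBLAzer B/G FRET substrate added for 1 h at room temperature; beta-lactamase reporter read by fluorescence intensity.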

[14] = qHTS assay to identify small molecule antagonists of the peroxisome proliferator-activated receptor gamma (PPARg) signaling pathway - cell viability counter screen (AID 743194); conditions: Potency: co-treated with 50 nM rosiglitazone unless noted; also: nearly all actives have a fitted effect of over 55% in size
In short: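 Cytotoxicity counter screen in PPARg-bla HEK293H cells, same wells as reporter assay. Compounds plus 50 nM rosiglitazone (final) for 17 h at 37 C, then viability read by CellTiter-Glo luminescence.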

[15] = qHTS assay for small molecule agonists of the antioxidant response element (ARE) signaling pathway (AID 743202; active = well fitted activation curve with a large enough effect in the signal ratio in the repeat runs, not every such curve was filed as active; inconclusive = weak or mixed curves, or effect the other way; inactive = no such curve, though single readings can be large or run the other way; the % refers to the signal ratio; also: potency is read from the fitted curve at half-maximal effect)
In short: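 HepG2 ARE-bla reporter line, 2,000 cells/well; 5 h preincubation 37 C/5% CO2; compound (DMSO) 16 h 37 C; B/G FRET substrate 2 h RT; fluorescence intensity.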

[16] = qHTS assay for small molecule agonists of the antioxidant response element (ARE) signaling pathway - cell viability counter screen (AID 743203; calls by dose curve; also: nearly all actives have a fitted effect of over 55% in size)
In short: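 ATP content via CellTiter-Glo luminescence served as the viability measure. Cells: ARE-bla HepG2, 2,000 per well. Exposure: 16 hrs, 37C/5% CO2.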

[17] = qHTS assay for small molecule activators of the heat shock response signaling pathway - cell viability counter screen (AID 743209); also: nearly all actives have a fitted effect of over 50% in size
In short: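 Compounds dissolved in DMSO were added to overnight-plated HSE-bla HeLa cells and left 5 h at 37 C. Cell viability was quantified by luminescence using CellTiter-Glo.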

[18] = qHTS assay for small molecule activators of the heat shock response signaling pathway (AID 743210; active = well fitted activation curve with a large enough effect in the signal ratio in the repeat runs, with a control signal flat, not every such curve was filed as active; inconclusive = weak or mixed curves; the % refers to the signal ratio;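 also: HeLa cells with beta-lactamase reporter driven by heat shock elements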)
In short: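 Beta-lactamase reporter read-out: FRET substrate fluorescence after 2.5 h at RT, following 5 h compound treatment at 37 C of HeLa cells carrying HSE-driven bla reporter; quantitative HTS format.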

[19] = qHTS assay to identify small molecule agonists of the peroxisome proliferator-activated receptor delta (PPARd) signaling pathway - cell viability counter screen (AID 743211); also: nearly all actives have a fitted effect of over 55% in size
In short: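 Counter screen for cytotoxicity run in parallel with the PPARd reporter screen. Beta-lactamase reporter HEK293H cells exposed to compounds 17 h; ATP-based CellTiter-Glo luminescence quantified viability.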

[20] = biological target: Aryl hydrocarbon receptor (Homo sapiens) (UniProt P35869); assay: qHTS assay to identify small molecule that activate the aryl hydrocarbon receptor (AhR) signaling pathway (AID 743085); also: nearly all actives have a fitted effect of over 15% in size; also: potency is read from the fitted curve at half-maximal effect;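 as to activation: HG2L7.5c1 human HepG2 liver cells with stably integrated DRE-driven firefly reporter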
In short: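 Compounds were tested in HepG2 hepatocellular carcinoma cells harbouring a stably integrated luciferase gene under control of 20 DREs. Increased reporter signal after 24 h treatment at 37C was taken as AhR activation.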

Sequence of Aromatase (Homo sapiens) (P11511 whole entry, looked up): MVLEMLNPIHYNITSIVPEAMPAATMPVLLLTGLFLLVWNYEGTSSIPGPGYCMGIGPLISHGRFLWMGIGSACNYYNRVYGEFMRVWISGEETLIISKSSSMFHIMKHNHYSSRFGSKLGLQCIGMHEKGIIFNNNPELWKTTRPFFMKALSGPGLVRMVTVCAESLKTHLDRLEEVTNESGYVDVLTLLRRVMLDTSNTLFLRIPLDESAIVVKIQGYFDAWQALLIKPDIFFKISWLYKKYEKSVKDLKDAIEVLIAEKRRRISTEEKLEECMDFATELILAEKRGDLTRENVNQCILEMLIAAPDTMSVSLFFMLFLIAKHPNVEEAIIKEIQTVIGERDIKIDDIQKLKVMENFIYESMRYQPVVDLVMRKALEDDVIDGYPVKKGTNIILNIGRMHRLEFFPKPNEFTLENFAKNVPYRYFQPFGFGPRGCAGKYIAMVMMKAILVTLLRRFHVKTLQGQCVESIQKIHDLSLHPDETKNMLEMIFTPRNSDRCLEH
Sequence of Estrogen receptor (Homo sapiens) (P03372 whole entry, looked up): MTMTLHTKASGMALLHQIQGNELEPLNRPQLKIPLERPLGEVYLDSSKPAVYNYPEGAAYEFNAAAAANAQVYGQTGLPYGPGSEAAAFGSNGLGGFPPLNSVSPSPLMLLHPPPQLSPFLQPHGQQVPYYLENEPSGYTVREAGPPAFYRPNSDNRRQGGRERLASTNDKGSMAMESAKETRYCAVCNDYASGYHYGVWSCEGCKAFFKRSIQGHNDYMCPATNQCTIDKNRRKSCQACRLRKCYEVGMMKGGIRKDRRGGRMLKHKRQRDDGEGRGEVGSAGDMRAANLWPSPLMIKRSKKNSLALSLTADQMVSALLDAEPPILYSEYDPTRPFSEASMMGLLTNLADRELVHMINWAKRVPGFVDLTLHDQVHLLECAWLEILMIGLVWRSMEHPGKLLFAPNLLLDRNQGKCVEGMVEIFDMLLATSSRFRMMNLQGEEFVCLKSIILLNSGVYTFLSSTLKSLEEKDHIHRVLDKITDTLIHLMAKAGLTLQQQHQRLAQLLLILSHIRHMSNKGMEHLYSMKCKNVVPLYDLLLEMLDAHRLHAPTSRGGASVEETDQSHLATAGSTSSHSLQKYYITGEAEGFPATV
Sequence of Aryl hydrocarbon receptor (Homo sapiens) (P35869 whole entry, looked up): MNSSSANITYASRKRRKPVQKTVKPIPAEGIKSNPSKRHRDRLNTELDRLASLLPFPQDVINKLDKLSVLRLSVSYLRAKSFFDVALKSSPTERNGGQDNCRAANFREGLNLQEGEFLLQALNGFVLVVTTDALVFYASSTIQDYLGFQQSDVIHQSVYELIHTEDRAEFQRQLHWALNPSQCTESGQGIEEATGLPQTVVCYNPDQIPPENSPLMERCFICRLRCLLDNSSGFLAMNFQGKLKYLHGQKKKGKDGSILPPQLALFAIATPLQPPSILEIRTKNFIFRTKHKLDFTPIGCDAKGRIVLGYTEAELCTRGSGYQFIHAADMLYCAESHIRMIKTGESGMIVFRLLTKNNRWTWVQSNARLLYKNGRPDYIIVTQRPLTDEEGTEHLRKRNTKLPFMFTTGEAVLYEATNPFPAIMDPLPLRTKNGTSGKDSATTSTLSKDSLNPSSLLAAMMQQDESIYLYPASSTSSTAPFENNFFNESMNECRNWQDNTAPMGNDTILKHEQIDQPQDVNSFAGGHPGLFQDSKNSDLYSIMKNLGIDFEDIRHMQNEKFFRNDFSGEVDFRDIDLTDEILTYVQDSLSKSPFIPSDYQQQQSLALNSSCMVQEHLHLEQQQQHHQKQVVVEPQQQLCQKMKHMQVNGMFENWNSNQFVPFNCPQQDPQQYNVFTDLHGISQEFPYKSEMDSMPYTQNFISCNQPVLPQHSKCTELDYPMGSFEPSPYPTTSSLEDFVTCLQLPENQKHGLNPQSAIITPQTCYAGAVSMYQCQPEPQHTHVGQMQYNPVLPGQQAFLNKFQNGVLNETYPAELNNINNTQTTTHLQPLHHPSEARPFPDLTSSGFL
Sequence of Peroxisome proliferator-activated receptor gamma (Homo sapiens) (P37231 whole entry, looked up): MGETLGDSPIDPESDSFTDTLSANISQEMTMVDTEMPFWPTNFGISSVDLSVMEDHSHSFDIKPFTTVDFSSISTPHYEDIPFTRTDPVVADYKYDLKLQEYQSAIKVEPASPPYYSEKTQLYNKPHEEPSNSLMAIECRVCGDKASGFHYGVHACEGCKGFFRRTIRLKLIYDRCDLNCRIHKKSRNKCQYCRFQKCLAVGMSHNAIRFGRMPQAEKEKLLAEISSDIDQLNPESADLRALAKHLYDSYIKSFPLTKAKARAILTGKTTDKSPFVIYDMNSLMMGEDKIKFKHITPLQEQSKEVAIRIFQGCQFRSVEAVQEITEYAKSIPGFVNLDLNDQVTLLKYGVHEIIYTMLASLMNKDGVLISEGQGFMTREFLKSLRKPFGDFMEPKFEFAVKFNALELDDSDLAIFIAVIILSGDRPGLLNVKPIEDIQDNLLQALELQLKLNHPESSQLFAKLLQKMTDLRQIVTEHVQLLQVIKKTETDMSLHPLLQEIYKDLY

SMILES | Potency [1] | Potency [2] | Potency [3] | Potency [4] | Potency [5] | Potency [6] | Potency [7] | Potency [8] | Potency [9] | Potency [10] | Potency [11] | Potency [12] | Potency [13] | Potency [14] | Potency [15] | Potency [16] | Potency [17] | Potency [18] | Potency [19] | Potency [20]
O=[N+]([O-])/N=C1\NCCN1Cc1ccc(Cl)nc1 | inactive | inactive | inactive | inactive | inactive | inactive | inactive | inactive | inactive | inactive | inactive | inactive | inactive | inactive | inactive | inactive | inactive | inactive | inactive | 
CCOP(=S)(OCC)SCn1c(=O)oc2cc(Cl)ccc21 | 68.6 µM (active) | inactive | inactive | inactive | inactive | inactive | inactive | inactive | 65.6 µM (active) | inactive | inactive | inactive | inactive |  | 9.69 µM (active) | inactive | inactive | inactive | inactive | 
CCCCCCCCCCCCCl | inactive | inactive | inactive | inactive | 54.2 µM [activator] (active) and inactive | 30.2 µM (active) and inactive | inactive | inactive | inactive | inactive | inactive | inactive | inactive | inactive | inactive | inactive | inactive | inactive | inactive | inactive
CNC(=O)CSP(=S)(OC)OC | inactive | inactive | inactive | inactive | inactive | inactive | inactive | inactive | inactive | inactive | inactive | inactive | inactive | inactive | inactive | inactive | inactive | inactive | inactive | inactive
CCCCOC(=O)COC(=O)c1ccccc1C(=O)OCCCC | inactive | inactive | inactive | inactive | inactive | inactive | inactive | inactive | inactive | inactive | inactive | inactive | inactive | inactive | inactive | inactive | inactive | inactive | inactive | 
C=C(C)C#N | inactive | inactive | inactive | inactive | inactive | inactive | inactive | inactive | inactive | inactive | inactive |  |  | inactive | inactive | inactive | inactive | inactive | inactive | inactive
CCCCOCC1CO1 (stereo not given) | inactive | inactive | inactive | inactive | inactive | inactive | inactive | inactive | inactive | inactive | inactive | inactive | inactive | inactive | inactive | inactive | inactive | inactive | inactive | 
CC(C)COC(=O)c1ccccc1C(=O)OCC(C)C | inactive | inactive | inactive | inactive | 13.8 nM [inconclusive] (active) and inactive | 21.7 µM (active) | inactive | inactive | inactive | inactive | inactive | inactive | inactive | inactive | inactive | inactive | inactive | inactive | inactive | 
CC1(C)Cc2cccc(O)c2O1 | inactive | inactive | inactive | inactive | inactive | inactive | inactive | inactive | inactive | inactive | inactive | inactive | inactive | inactive | inactive | inactive | inactive | inactive | inactive | 
O=C(O)CF | inactive | inactive | inactive | inactive | inactive | inactive | inactive | inactive | inactive | inactive | inactive | inactive | inactive | inactive | inactive | inactive | inactive |  | inactive | inactive
CNC(=O)Oc1cccc2c1OC(C)(C)C2 | inactive | inactive | inactive | inactive | inactive | inactive and 24.3 µM (active) | inactive | inactive | inactive | inactive | inactive | inactive | inactive | inactive | inactive | inactive | inactive | inactive | inactive | inactive
OC(c1ccc(Cl)cc1)(c1cncnc1)c1ccccc1Cl (stereo not given) | 61.1 µM (active) | inactive | 54.9 µM [inconclusive] (active) | inactive | 17.7 µM [activator] (active) and 61.6 µM [inconclusive] (active) | 9.69 µM (active) | inactive | inactive |  | inactive | inactive |  | 54.9 µM (active) | inactive |  | inactive | inactive | inactive | inactive | 
CCC/C=N/O | inactive | inactive | inactive | inactive | inactive | inactive | inactive | inactive | inactive | inactive | inactive | inactive |  | inactive | inactive | inactive | inactive | inactive | inactive | 
CCOC(=O)c1ccccc1N | inactive | inactive | inactive | inactive | inactive | inactive | inactive | inactive | inactive | inactive | inactive | inactive |  | inactive | inactive | inactive | inactive | inactive | inactive | inactive
O=NN1CCOCC1 | inactive | inactive | inactive | inactive | inactive | inactive | inactive | inactive | inactive | inactive | inactive | inactive | inactive | inactive | inactive | inactive | inactive | inactive | inactive | inactive
CSc1nc(NC(C)C)nc(NC(C)C)n1 | inactive | inactive | inactive | inactive | inactive | inactive | inactive | inactive | inactive | inactive | inactive | inactive |  | inactive |  | inactive | inactive | inactive | inactive | 
ClC(Cl)(Cl)c1ccccc1 | inactive | inactive | inactive | inactive | inactive | inactive | inactive | inactive | inactive | inactive | inactive |  |  | inactive | inactive | inactive | inactive | inactive | inactive | inactive
COc1ccc(O)c(C(C)(C)C)c1 | inactive | inactive | inactive | inactive | inactive | inactive | inactive | inactive | inactive | inactive | inactive | inactive | inactive | inactive |  | inactive | inactive | inactive | inactive | inactive
Clc1cccc(C(Cl)(Cl)Cl)n1 | inactive | inactive | inactive | inactive | inactive | inactive | inactive | inactive | inactive | inactive | inactive | inactive | inactive | inactive | inactive | inactive | inactive | inactive | inactive | 
Clc1ccc(C(Cl)(Cl)Cl)cc1 | inactive | inactive | inactive | inactive | inactive | inactive and 30.6 µM (active) | inactive | inactive | inactive | inactive | inactive | inactive | inactive | inactive | inactive | inactive | inactive | inactive | inactive | inactive
CC1=C(C(=O)Nc2ccccc2)SCCO1 | inactive | inactive | inactive | inactive | inactive | 31.1 µM (active) and 27.3 µM (active) |  | inactive | inactive | inactive | inactive | inactive | inactive | inactive | inactive | inactive | inactive | inactive | inactive | 27.8 µM (active) and 24.3 µM (active)
CCCCOCCOC(C)=O | inactive | inactive | inactive | inactive | inactive | inactive | inactive | inactive | inactive | inactive | inactive | inactive |  | inactive | inactive | inactive | inactive | inactive | inactive | 
CCOS(=O)(=O)OCC | inactive | inactive | inactive | inactive | inactive | inactive | inactive | inactive | inactive | inactive | inactive | inactive | inactive | inactive | inactive | inactive | inactive |  | inactive | inactive
CCOP(=S)(OCC)SCSC(C)(C)C | inactive | inactive | inactive | inactive | inactive | inactive | inactive | inactive | inactive | inactive | inactive | inactive | inactive | inactive | inactive | inactive | inactive | inactive | inactive | 
N#Cc1cccnc1 | inactive | inactive | inactive | inactive | inactive | inactive | inactive | inactive | inactive | inactive | inactive | inactive | inactive | inactive | inactive | inactive | inactive | inactive | inactive | 
